# Compound activity as filed in PubChem.
# KB-V1 MDR tox = KB-V1 MDR subline cytotoxicity. hit rate 3.4% among 400,000. KB-V1 MDR cells viability, CellTiter-Glo, 72 h. Potency, µM (series often up to 46.1 µM), most hits filed as cytotoxic; also: nearly all actives have a fitted effect of over 60% in size
#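 Following 72 h at 37 degrees C with compound, KB-V1 cell viability was read by CellTiter-Glo luminescence, medium being phenol-red-free DMEM plus 10% FBS; concentration-response parameters came from normalized, curve-fitted qHTS data.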
# DT40 TDP1 CPT = growth inhibition of DT40 Tdp1-/-;hTDP1 cells with camptothecin (screen for TDP1 inhibitors) | hit rate 12% among 420,000 | chicken DT40 Tdp1-/-;hTDP1 cells + 20 nM CPT, ATP luminescence, 48 h | Potency, µM (doses to about 46.2 µM), without a hit: at the highest dose activity change, negative = growth inhibition, usual class: inhibitors; also: nearly all actives have a fitted effect of over 55% in size
#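 Chicken DT40 Tdp1-/- cells stably complemented with human TDP1 were seeded at 400 cells/well in medium containing 20 nM camptothecin, exposed to pin-transferred compounds, and grown at 37 °C for at least 48 hr. Viability was read as ATP luminescence.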
# KB-3-1 tox = kills parental KB-3-1 adenocarcinoma cells | KB-3-1 viability, CellTiter-Glo ATP luminescence, 72 h | Potency, µM (doses to about 46.1 µM), hits mostly cytotoxic | hit rate 1.4% among 400,000 | AID 1347075; also: nearly all actives have a fitted effect of over 60% in size
#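 Luminescent ATP read-out (CellTiter-Glo) measures survival of drug-naive KB-3-1 cells after 72 h compound exposure at 37 °C. Titration series was screened from lowest to highest concentration, with DMSO vehicle plates as background controls.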
# HT1080 IDH1KD tx = HT-1080 IDH1 knockdown cell toxicity (counter line); HT-1080 IDH1 knockdown viability, ATP luminescence, 48 h; Potency, µM (titrated, usually from 46.1 µM), for the others: at the top dose activity, negative = toxicity, usual class: cytotoxic; hit rate 2% among 360,000;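 also: 0% = DMSO wells and -100% = cell-free medium wells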
#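 % activity derives from luminescence (CellTiter-Glo), normalised to DMSO and no-cell wells. HT-1080-IDH1KD cells, 750/well, had 48 h compound exposure at 37 °C.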
# HT1080NT lethal = kills 2HG-producing HT-1080-NT fibrosarcoma cells; AID 686970; HT-1080-NT fibrosarcoma viability, CellTiter-Glo ATP luminescence, 48 h; Potency, µM (doses to about 46.1 µM), for inactives: at the highest dose activity, negative = less viability, usual class: cytotoxic; hit rate 1.6% among 360,000;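 also: NT is the 2HG producing partner of a matched IDH1 knockdown line; 0% = DMSO-treated cells and -100% = media-only wells without cells; nearly all actives have a fitted effect of over 55% in size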
#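 Compounds were tested in concentration-response format on HT-1080-NT cells for 48 hours at 37 degrees C. Cell viability came from CellTiter-Glo luminescence; curves were classified by r2, response magnitude and activity.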
# DT40 TDP1 no CPT = qHTS for Inhibitors of human tyrosyl-DNA phosphodiesterase 1 (TDP1): qHTS in cells in absence of CPT; DT40 Tdp1-/- hTDP1 cells, no CPT, ATP luminescence, 48 h; Potency, µM (highest dose often 46.2 µM), for inactives: at the top dose activity change, negative = growth inhibition, most hits filed as inhibitors; hit rate 15% among 420,000; AID 686978, 2013; also: nearly all actives have a fitted effect of over 55% in size
#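 Growth of hTDP1-complemented DT40 Tdp1-knockout cells is measured by ATP luminescence after at least 48 hr compound exposure at 37 °C, with DMSO substituting for the 20 nM CPT used in the parallel screen.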
# * = called active by the depositor; i = inactive; ? = inconclusive; · = no result shown; ! = not confirmed by another sample; [ ] = another dose, or the depositor's remark. In the library only some 19% were active in any assay of this set; here they are far more common. Calls follow the shape of the dose curve; as a rule, active = well fitted curve in the direction sought with a large enough effect; inconclusive = small, poorly fitted or top-dose-only effect, or another doubt; inactive = no such curve, though single readings can be large; an effect the other way counts as inactive or inconclusive. Unless noted, % is scaled to controls: 0 for no effect and ±100 for the full control effect; potency is read from the fitted curve at half-maximal effect.
SMILES,KB-V1 MDR tox,DT40 TDP1 CPT,KB-3-1 tox,HT1080 IDH1KD tx,HT1080NT lethal,DT40 TDP1 no CPT
CC[C@H]1CN(C)C[C@@]2(C(=O)OC)Cc3c([nH]c4ccccc34)C(=O)C[C@@H]12,i,13%,i,2%,0%,13%
Cc1nccc2c1[nH]c1ccc(Br)cc12,?,?,i,-20%,-21%,23µM*
O=[N+]([O-])/C=C/c1c(Cl)cccc1Cl,?,0.46µM*,?,?,?,1.3µM*
Nc1cc(C(=O)Nc2ccccc2F)ccc1N1CC2CC(C1)c1cccc(=O)n1C2 (stereo unspecified),i,?,i,-24%,-18%,?
O=C(NCC1=C(c2cccc3ccccc23)C[C@@H]2CC[C@H]1N2Cc1ccco1)c1cccnc1,i,?,i,6%,-9%,?
CC(C)C[C@H](CN)CC(=O)O,·,-17%,·,·,·,-18%
CN(C(=O)Cc1ccc(Cl)c(Cl)c1)[C@H](CN1CCCC1)c1ccccc1,·,15µM*,·,·,·,12µM*
CC12CCC(=O)C=C1CC(N1CC1)C1C2CCC2(C)C(O)CCC12 (stereo unspecified),?,1.8µM*,?,2%,10%,2.6µM*
C(=C/c1ccccc1)/CN1CCN(CCOC(c2ccccc2)c2ccccc2)CC1,·,6.7µM*,·,·,·,12µM*
COC(=O)C1=C(c2ccc(OC(F)(F)F)cc2)C[C@@H]2CC[C@H]1N2C(=O)NCCc1ccccc1,i,2.9µM*,i,-4%,-2%,?
Cc1nc2cc(F)ccc2n1C1CCN(Cc2nnnn2CCc2ccccc2)CC1,12µM*,16µM*,i,-17%,-23%,?
CC(N)Cc1ccc2c(c1)OCO2 (stereo unspecified),·,-13%,·,·,·,-10%
CC12CCC3C(CCC4C/C(=N/O)CCC43C)C1CCC2O (stereo unspecified),?,-3%,?,9%,13%,7%
O=C(CCl)NN=C(c1ccccc1)c1ccccc1,i,5.8µM*,?,-6%,12%,5.2µM*
CC(C)OCCCNC(=O)c1c(N)n(CC2CCCO2)c2nc3ccccc3nc12 (stereo unspecified),i,?,i,?,?,-29%
Cn1c(O)c(C=NCc2cccs2)c(=O)n(C)c1=O,i,?,i,14%,4%,1%
CCc1cccc(C)c1NC(=S)N1CC2CC(C1)c1cccc(=O)n1C2 (stereo unspecified),i,-14%,i,0%,3%,-16%
COC(=O)C1=C(c2cccc(OCc3ccccc3)c2)C[C@@H]2CC[C@H]1N2C(=O)NCCN1CCOCC1,?,16µM*,?,?,-20%,?
C[C@]12O[C@H](C[C@]1(O)CO)n1c3ccccc3c3c4c(c5c6ccccc6n2c5c31)CNC4=O,·,0.3µM*,·,·,·,0.38µM*
O=C(Cc1cccc(C(F)(F)F)c1)N1CCN(CC(=O)N2CCCC2)CC1,i,0%,i,-3%,-4%,0%
COc1ccccc1N1CCN(Cc2ccccc2Cl)CC1,21µM*,?,i,13%,25%,-23%
CN(C)c1ccc(/C=C/c2cc[n+](C)c3ccccc23)cc1,16µM*!,0.41µM*,2.9µM*!,7.3µM*,?,0.23µM*
CC(C)c1ccc(Cc2cnc(NC(=O)c3ccc4c(c3)CC(c3ccccc3)OC4=O)s2)cc1 (stereo unspecified),i,23µM*,i,·,·,18µM*
CCN(CC)C(=O)c1ccc(NC(=O)CCn2nc(-c3ccc(C)cc3)c3ccccc3c2=O)cc1,·,18µM*,·,·,·,15µM*
